# Experimental data as given in a collection of fitness landscapes (doi:10.1038/s41467-024-54723-y).
# Over roughly 18,000 sequences, “TetR repression strength (sort-seq, GFP reporter)” has its median near 0.23; the highest 2% begin near 0.68. This excerpt belongs to a sample that is enriched for the highest values.
# Molecular target: TetR (class B, Tn10) (UniProt P04483)
# Assay: TetR repression strength (sort-seq, GFP reporter) (relative to tetO2 = 1); higher = stronger repression
# Settings: E. coli
# Outline: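 Escherichia coli SIG10-MAX cells carried a low-copy plasmid library in which eight operator positions were randomized between a constitutive promoter and sfGFP, and TetR was expressed constitutively. After 5 h of growth at 37 °C in LB with 50 µg/mL chloramphenicol, 10^6 cells were FACS-sorted into 13 fluorescence bins, and each bin was Illumina-sequenced. Repression strength was the top bin index plus one minus the read-weighted mean bin, divided by the value for the unaltered operator. Across three independent transformations, only library members with ≥30 reads in every replicate and a CV ≤0.5 were averaged.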
# Sequence of TetR (class B, Tn10) (P04483 whole entry): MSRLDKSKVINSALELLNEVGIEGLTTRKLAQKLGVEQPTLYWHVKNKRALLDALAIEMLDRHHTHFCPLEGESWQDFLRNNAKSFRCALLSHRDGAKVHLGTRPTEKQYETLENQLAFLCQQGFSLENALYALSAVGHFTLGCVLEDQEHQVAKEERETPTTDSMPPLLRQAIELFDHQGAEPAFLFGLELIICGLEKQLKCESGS
row,Sequence,TetR repression strength
1,TCCCTGTGAGTGCCGGAGA,0.164
2,TCCCGTGGAGTCGTGGAGA,0.209
3,TCCCCATGAGTTAGCGAGA,0.188
4,TCCCGATAAGTAGAAGAGA,0.585
5,TCCCGGTCAGTGATCGAGA,0.684
6,TCCCAAAGAGTGGTAGAGA,0.164
7,TCCCGGACAGTAACGGAGA,0.312
8,TCCCCGAGAGTCCTAGAGA,0.235
9,TCCCGTCAAGTACGCGAGA,0.196
10,TCCCTATGAGTGTCAGAGA,0.238
11,TCCCTTCTAGTTACTGAGA,0.464
12,TCCCCGTAAGTGAGAGAGA,0.149
13,TCCCTTTTAGTGAGAGAGA,0.425
14,TCCCAGCTAGTGACGGAGA,0.226
15,TCCCGTTTAGTGTTTGAGA,0.0592
16,TCCCAGGCAGTTGAGGAGA,0.216
17,TCCCGTCTAGTCTTTGAGA,0.366
18,TCCCGGACAGTTGGAGAGA,0.299
19,TCCCCGTGAGTTGGAGAGA,0.319
20,TCCCGTCTAGTTAGTGAGA,0.719
21,TCCCCTCAAGTTAGGGAGA,0.304
22,TCCCGTGGAGTGTCCGAGA,0.821
23,TCCCCAAGAGTAGATGAGA,0.739
24,TCCCTCGCAGTGAGCGAGA,0.22

row,Sequence,TetR repression strength
1,TCCCGGGTAGTCGGTGAGA,0.237
2,TCCCTGTTAGTTAGAGAGA,0.452
3,TCCCGTCGAGTAGGGGAGA,0.127
4,TCCCCAGCAGTGATAGAGA,0.186
5,TCCCCTTGAGTGTAAGAGA,0.558
6,TCCCTTTGAGTAGGTGAGA,0.168
7,TCCCGCTCAGTGGTAGAGA,0.428
8,TCCCACTGAGTGCCTGAGA,0.139
9,TCCCTATCAGTGAAGGAGA,0.51
10,TCCCATGCAGTTTGGGAGA,1.07
11,TCCCATGGAGTATGAGAGA,0.417
12,TCCCTAGTAGTTGTTGAGA,0.308
13,TCCCATTCAGTGCACGAGA,0.691
14,TCCCAGAGAGTAGCAGAGA,0.294
15,TCCCTCTCAGTGCTTGAGA,0.661
16,TCCCGAGCAGTGCAGGAGA,0.226
17,TCCCTATTAGTGAGTGAGA,0.762
18,TCCCAACCAGTAATGGAGA,0.713
19,TCCCTATCAGTGACCGAGA,0.944
20,TCCCATTAAGTGAACGAGA,0.253
21,TCCCTATCAGTGTAGGAGA,0.484
22,TCCCGCGAAGTGTTTGAGA,0.197
23,TCCCTGTTAGTGCTCGAGA,1.15
24,TCCCGAAGAGTGCTCGAGA,0.813

row,Sequence,TetR repression strength
1,TCCCACTCAGTGCATGAGA,0.218
2,TCCCAATCAGTCCGCGAGA,0.295
3,TCCCGCTTAGTTACGGAGA,1.2
4,TCCCTGATAGTCGAAGAGA,1.14
5,TCCCCGGTAGTTTGAGAGA,0.302
6,TCCCGCGTAGTTACCGAGA,0.161
7,TCCCTATCAGTCCGAGAGA,0.324
8,TCCCTGTCAGTTGGCGAGA,0.874
9,TCCCTAGCAGTGGTGGAGA,0.27
10,TCCCCGTAAGTTCCTGAGA,0.231
11,TCCCTATAAGTAGGAGAGA,0.228
12,TCCCAACCAGTCCCGGAGA,0.12
13,TCCCCGTTAGTGTCGGAGA,0.137
14,TCCCAGCGAGTGACCGAGA,0.694
15,TCCCGTTCAGTTTGTGAGA,0.145
16,TCCCCAGAAGTCGTTGAGA,0.061
17,TCCCTGTCAGTTATAGAGA,0.649
18,TCCCATTCAGTCTTTGAGA,0.228
19,TCCCTAGAAGTTTAAGAGA,0.0122
20,TCCCGGACAGTTGGGGAGA,0.922
21,TCCCGGACAGTGTAGGAGA,0.295
22,TCCCGCGAAGTCAGAGAGA,0.382
23,TCCCCTTAAGTTAATGAGA,0.515
24,TCCCAGGGAGTTGACGAGA,0.0614

row,Sequence,TetR repression strength
1,TCCCTCGAAGTAGGGGAGA,0.154
2,TCCCCATCAGTGGTAGAGA,0.417
3,TCCCTGTCAGTGCCAGAGA,0.324
4,TCCCGTCGAGTTTGTGAGA,0.772
5,TCCCCTGGAGTCGGGGAGA,0.222
6,TCCCAATAAGTGTGCGAGA,0.242
7,TCCCATCTAGTGGGGGAGA,0.318
8,TCCCTATCAGTGAACGAGA,0.862
9,TCCCCCTGAGTAGGCGAGA,0.179
10,TCCCTCGGAGTTGGTGAGA,0.237
11,TCCCGGTCAGTGCAGGAGA,0.531
12,TCCCAGGTAGTCGGCGAGA,0.113
13,TCCCTTCCAGTTCTGGAGA,1.04
14,TCCCGGAGAGTTGAGGAGA,0.193
15,TCCCGGAGAGTGTATGAGA,0.188
16,TCCCACGAAGTGCCTGAGA,0.486
17,TCCCGGTCAGTCTTTGAGA,0.165
18,TCCCTCCCAGTCGCGGAGA,0.291
19,TCCCTAACAGTGATGGAGA,0.278
20,TCCCGTTCAGTGACAGAGA,0.504
21,TCCCGCTCAGTTGTAGAGA,0.421
22,TCCCGTCGAGTAAAGGAGA,0.22
23,TCCCACGCAGTAGGTGAGA,0.138
24,TCCCAATCAGTTAGGGAGA,0.146

row,Sequence,TetR repression strength
1,TCCCGCGAAGTAAGCGAGA,0.151
2,TCCCTGTTAGTGTGTGAGA,0.138
3,TCCCAAAGAGTGGGGGAGA,0.217
4,TCCCGGATAGTGTCGGAGA,0.141
5,TCCCCCGGAGTAGAGGAGA,0.187
6,TCCCCGCGAGTAGGAGAGA,0.405
7,TCCCGACAAGTAGCTGAGA,0.187
8,TCCCGAATAGTCGACGAGA,0.165
9,TCCCTGTTAGTTTGAGAGA,0.856
10,TCCCGATGAGTATGTGAGA,0.366
11,TCCCGGACAGTTTGGGAGA,0.473
12,TCCCCATGAGTAATTGAGA,0.334
13,TCCCCGGGAGTGTGGGAGA,0.207
14,TCCCGAGAAGTGCAGGAGA,0.173
15,TCCCGTCTAGTGAAGGAGA,0.315
16,TCCCGTCAAGTTCATGAGA,0.15
17,TCCCGACTAGTTAGCGAGA,0.682
18,TCCCGTTCAGTACGCGAGA,0.912
19,TCCCGTCTAGTTTGTGAGA,0.784
20,TCCCTATCAGTGCTAGAGA,0.841
21,TCCCTATTAGTGCTAGAGA,0.466
22,TCCCGAAGAGTCTTAGAGA,0.279
23,TCCCATATAGTTTAGGAGA,0.0773
24,TCCCGATGAGTGTGGGAGA,0.221

row,Sequence,TetR repression strength
1,TCCCGGTAAGTGAAAGAGA,0.684
2,TCCCGTGTAGTAAGTGAGA,0.313
3,TCCCCATTAGTAGTCGAGA,1.01
4,TCCCGCCCAGTAGGGGAGA,0.163
5,TCCCGGTCAGTGGTGGAGA,0.24
6,TCCCTTTCAGTCCCAGAGA,0.0305
7,TCCCAGTGAGTACCCGAGA,0.261
8,TCCCTACCAGTGCAAGAGA,0.199
9,TCCCCGAGAGTGTTGGAGA,0.156
10,TCCCTATCAGTGGGCGAGA,0.541
11,TCCCGTAAAGTTCAAGAGA,0.415
12,TCCCTCGGAGTGCTTGAGA,0.224
13,TCCCACCTAGTCTGCGAGA,0.302
14,TCCCTTCTAGTTAAGGAGA,0.283
15,TCCCTGGAAGTGCAAGAGA,0.431
16,TCCCGGTTAGTGCAAGAGA,0.415
17,TCCCGTCTAGTGTTAGAGA,0.851
18,TCCCGGAGAGTAGCGGAGA,0.287
19,TCCCTGTCAGTGGCAGAGA,0.545
20,TCCCCGATAGTCGTGGAGA,0.177
21,TCCCCAAAAGTCATGGAGA,0
22,TCCCTGATAGTTTTCGAGA,0.301
23,TCCCACTCAGTTAGGGAGA,0.268
24,TCCCAAGTAGTGGGGGAGA,0.133

row,Sequence,TetR repression strength
1,TCCCTCTGAGTCGAAGAGA,0.0537
2,TCCCTGTGAGTTGGGGAGA,0.189
3,TCCCGGGCAGTATTCGAGA,0.136
4,TCCCTTTCAGTTTGGGAGA,0.925
5,TCCCAATGAGTTCGTGAGA,0
6,TCCCTATCAGTGGCCGAGA,0.724
7,TCCCTGCGAGTATTTGAGA,0.391
8,TCCCTAACAGTGAATGAGA,0.46
9,TCCCTCGAAGTGATCGAGA,0.343
10,TCCCTTATAGTGCCTGAGA,0.162
11,TCCCTCACAGTGATAGAGA,0.513
12,TCCCTGGTAGTCGAAGAGA,0.187
13,TCCCGGTTAGTTCGAGAGA,0.0821
14,TCCCGCTCAGTGTTAGAGA,0.433
15,TCCCTCTCAGTCAGAGAGA,0.423
16,TCCCCACTAGTTAAGGAGA,0.225
17,TCCCGGCGAGTAGACGAGA,1.03
18,TCCCCGGCAGTGGTGGAGA,0.25
19,TCCCTCCTAGTGTGGGAGA,0.194
20,TCCCGCTTAGTGAGGGAGA,0.419
21,TCCCTGGTAGTACGAGAGA,0.219
22,TCCCGCCGAGTCCCGGAGA,0.317
23,TCCCTAATAGTGCTTGAGA,1.01
24,TCCCACAGAGTAATGGAGA,0.108

row,Sequence,TetR repression strength
1,TCCCTGTTAGTGGGAGAGA,0.189
2,TCCCTGGTAGTTAGTGAGA,0.141
3,TCCCAATAAGTACGCGAGA,0.348
4,TCCCCCCGAGTCGACGAGA,0.239
5,TCCCCCATAGTCAGGGAGA,0.312
6,TCCCATCTAGTCCGTGAGA,0.174
7,TCCCGCTTAGTGTCAGAGA,0.634
8,TCCCGTCTAGTTGAGGAGA,0.24
9,TCCCGCTGAGTGCCAGAGA,0.341
10,TCCCCTTGAGTCTGAGAGA,0.333
11,TCCCGCTAAGTTTCTGAGA,0.393
12,TCCCAAATAGTCGTGGAGA,0.415
13,TCCCGTTAAGTGCCTGAGA,0.419
14,TCCCTATAAGTCGTAGAGA,0.503
15,TCCCACGTAGTCAATGAGA,0.157
16,TCCCAGGCAGTAAGGGAGA,0.0777
17,TCCCGGTTAGTCGTTGAGA,0.225
18,TCCCAGTGAGTCGCAGAGA,0.0941
19,TCCCGGGCAGTAGGCGAGA,1.05
20,TCCCGGTCAGTGAAAGAGA,0.692
21,TCCCCAGGAGTGTCTGAGA,0.273
22,TCCCGGCGAGTGGTAGAGA,0.306
23,TCCCTGAGAGTTCGCGAGA,0.0305
24,TCCCTATAAGTGAGTGAGA,0.693

row,Sequence,TetR repression strength
1,TCCCGCTAAGTTCCTGAGA,0.792
2,TCCCGCAGAGTGTCTGAGA,0.216
3,TCCCTATCAGTGAGCGAGA,0.73
4,TCCCGCTCAGTGCCAGAGA,0.801
5,TCCCTCTCAGTTATAGAGA,0.716
6,TCCCAGATAGTCGCGGAGA,0.108
7,TCCCTAGTAGTGATCGAGA,0.37
8,TCCCTCATAGTGGGTGAGA,0.0921
9,TCCCGCCTAGTAGGCGAGA,0.391
10,TCCCGCTAAGTCCGGGAGA,0.188
11,TCCCAGCTAGTGAGTGAGA,0.716
12,TCCCGGCTAGTTAGCGAGA,0.485
13,TCCCGAGGAGTGGCTGAGA,0.0686
14,TCCCGAAGAGTTGTTGAGA,0.233
15,TCCCTTGCAGTTACCGAGA,0.874
16,TCCCAGAGAGTAGACGAGA,0.217
17,TCCCAGTGAGTTGCCGAGA,0.212
18,TCCCACTCAGTGCCAGAGA,0.287
19,TCCCCTAAAGTGAAGGAGA,0.721
20,TCCCTGTAAGTATGGGAGA,0.174
21,TCCCAGCGAGTGACGGAGA,0.207
22,TCCCTATCAGTGCCAGAGA,0.743
23,TCCCTTCAAGTGCGGGAGA,0.0975
